Results: PubChem BioAssay (NCATS)
Calls of active or inactive are those of the source. Calls follow the shape of the full dose curve.
Potency is read from the fitted curve at half-maximal effect.

These molecules were tested against Catechol O-methyltransferase (Homo sapiens) (UniProt P21964) (assay: Confirmatory Screen for Target Class Profiling of Small Molecule Inhibitors of Methyltransferases (AID 1745852; as to activity change, negative = inhibition: % is scaled to controls: 0 for no effect and ±100 for the full control effect)). Conditions: MTase-Glo luminescence, SAH detection, recombinant enzyme; measured here: COMT max response; stronger effect = lower value.
Chain of Catechol O-methyltransferase (Homo sapiens) (P21964 whole entry, looked up): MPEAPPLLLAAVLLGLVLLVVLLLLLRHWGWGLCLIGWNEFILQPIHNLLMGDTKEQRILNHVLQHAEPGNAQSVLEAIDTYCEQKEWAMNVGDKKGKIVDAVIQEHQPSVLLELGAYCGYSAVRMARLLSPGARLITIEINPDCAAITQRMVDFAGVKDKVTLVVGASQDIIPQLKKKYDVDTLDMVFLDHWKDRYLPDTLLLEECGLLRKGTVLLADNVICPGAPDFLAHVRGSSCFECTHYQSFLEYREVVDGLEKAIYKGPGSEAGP
With COc1ccc(OC)c2c1cc1n2CC(C)(C(=O)NC2CCCCC2C)N(Cc2ccco2)C1=O (stereo not given) the activity was -9.78%.
CNC(=O)NCCc1ncc(C)n1C1CCCCCCC1 was tested, and the activity was 1.76%.
In the case of COc1ccc(-c2cc(-c3cnn(C)c3)cn3cncc23)cn1, the activity is reported as -23.7%.
Cc1cc(C)c(CNC(=O)c2cc(-c3cnn(C)c3C)cc3c2OCCN3C)c(=O)[nH]1 was tested, and the activity was -62.4%.
O=C(OCc1ccccc1)N1CCOCC12CCN(Cc1c[nH]c3ccccc13)CC2 gave an activity of 6.86%.
In the case of CCCC1c2cccn2CCN1C(=O)Nc1ccccc1C(F)(F)F (stereo not given), the activity is reported as -12.1%.
CCN(CC)CCCNC(=O)CCc1nnc2n(CCc3ccccc3)c(=O)c3ccccc3n12 was tested, and the activity was -3.69%.
For Cn1cc(-c2cc3c(ccn3Cc3ccncc3)c(N3CCOCC3)n2)cn1, the activity was -2.2%.
FC(F)(F)c1cccc(-c2nccn3c(C4CN(Cc5ccc6cn[nH]c6c5)C4)ncc23)c1 gave an activity of 0.457%.
CC(CNC(=O)CCc1nnc2n(Cc3ccc(F)cc3)c(=O)c3ccccc3n12)c1ccccc1 (stereo not given) gave an activity of -6.68%.
COc1ccc(-c2n[nH]n3c2nc(=O)c2ccc(C(=O)NC(C)c4ccc(F)cc4)cc23)cc1 (stereo not given) was tested, and the activity was -18.7%.
Cc1ccc(NC(=O)CSc2nnc3n(CC(C)C)c(=O)c4ccccc4n23)cc1 was tested, and the activity was 1.84%.
Work on COc1cccc(CN2CCCC3(CNc4ccccc4[S+](=O)([O-])N3)C2)c1 (stereo not given) yielded an activity of -4.83%.
O=C(c1ccc(C2CCCNC2)cc1)N1CCN(c2ccncc2)CC1 (stereo not given) gave an activity of 3.41%.
Work on COc1ccc(CCNc2nc3c(-c4cccc(F)c4)nnn3c3ccccc23)cc1OC yielded an activity of -7.47%.
For COc1ccc(CN2C[C@@H](CO)[C@H](c3ccncc3)C2)c(OC)c1, the activity was 7.35%.
CC(C)CCN1CC2(CCCN(C(=O)c3ccn(C)c(=O)c3)C2)CCC1=O (stereo not given) was tested, and the activity was 5.04%.
Molecule CCN(CC)CCNC(=O)CCCc1nnc2n3nc(-c4ccccc4)nc3c3ccccc3n12 has an activity of -2.75%.
For O=C(CCc1nnc2n(Cc3ccc(Cl)cc3)c(=O)c3ccccc3n12)NCCN1CCCC1, the activity was 4.15%.
With Cc1cc2c(cc3n2CC(C)(C(=O)NC2CCCCCCC2)N(Cc2ccco2)C3=O)o1 (stereo not given) the activity was -1.76%.
For O=C(N[C@H](C1CCNCC1)C1CC(O)C1)c1ccc2nccnc2c1 (stereo not given in full), the activity was -0.82%.
For Cc1ccc(Cn2c(=O)c3ccccc3n3c(CCC(=O)NCCCN4CCC(C)CC4)nnc23)cc1, the activity was 0%.
Work on O=C(Cn1ccc2cc(S(=O)(=O)N3CCCCC3)ccc21)NCCCN1CCCCC1 yielded an activity of -5.54%.
For CC1CCCCN1CCCNC(=O)c1cc2c(s1)CN(C1CCCC1)C2 (stereo not given), the activity was 3.35%.
Molecule O=C(Cn1c(=O)oc2cc(S(=O)(=O)N3CCCC3)ccc21)NCCC1=CCCCC1 has an activity of -0.904%.
With COc1cccc([S+](=O)([O-])N2CCC3(C2)N=C(c2cccnc2)C(=O)N3)c1 (stereo not given) the activity was -6.05%.
Nc1nc(NCc2ccc(Cl)cc2Cl)cc(C2CC(O)C2)n1 (stereo not given) showed an activity of 1.79%.
CC(=O)Nc1cc(-c2cc(C(=O)NCc3cccnc3)c3c(c2)N(C)CCO3)ccn1 was tested, and the activity was -17.6%.
In the case of O=C(CCc1nnc2n(CCc3ccccc3)c(=O)c3ccccc3n12)N1CCN(C2CCCCC2)CC1, the activity is reported as 0%.
With OCC1(Cc2ccccc2)CCCN(Cc2cn[nH]c2-c2ccc(F)cc2)C1 (stereo not given) the activity was 5.88%.
O=C(Nc1ccc2ncnc(N3CCCCC3)c2c1)c1cc(F)ccc1F was tested, and the activity was -70.5%.
COc1ccc(-c2nnn3c2nc(N2CCOCC2)c2ccccc23)cc1 was tested, and the activity was -38.9%.
CCOC(=O)CC1(NC(=O)N2CCn3cccc3C2Cc2ccccc2)CCCCC1 (stereo not given) gave an activity of 2.42%.
In the case of Cc1cnc(C2CC2)n1C1CCN(S(=O)(=O)c2ccc3c(c2)OCCO3)CC1, the activity is reported as -0.0283%.
CN(C)CC1(O)CCC2(CCN(C(=O)c3cccn3C)CC2)CC1 was tested, and the activity was 7.38%.
With CC1CCN(CCCNC(=O)CCc2nnc3n(Cc4ccc(F)cc4)c(=O)c4ccccc4n23)CC1 the activity was -10.3%.
With Cc1cnc(C2CCC2)n1C1CCN(C(=O)CCC2CCCC2)CC1 the activity was -8.04%.
With CC1CCCCN1CCNC(=O)CCc1nnc2n(Cc3ccc(F)cc3)c(=O)c3ccccc3n12 (stereo not given) the activity was 4.47%.
CC(C)c1ccc(NC(=O)Cn2c(=O)oc3cc(S(=O)(=O)NCc4ccccc4)ccc32)cc1 gave an activity of 0%.
CCCC1c2cccn2CCN1C(=O)Nc1cccc(C(F)(F)F)c1 (stereo not given) gave an activity of -5.53%.

Each molecule was assayed against Guanidinoacetate N-methyltransferase (Homo sapiens) (UniProt Q14353) in the same assay as above. Conditions: MTase-Glo luminescence, SAH detection, recombinant enzyme; activity change, negative = inhibition: at 57.3 µM (top of the series) unless noted; series mostly up to 57.3 µM.
Work on COc1ccc(OC)c2c1cc1n2CC(C)(C(=O)NC2CCCCC2C)N(Cc2ccco2)C1=O (stereo not given) yielded an activity change, negative = inhibition of -6.29%.
For CNC(=O)NCCc1ncc(C)n1C1CCCCCCC1, the activity change, negative = inhibition was 2.65%.
COc1ccc(-c2cc(-c3cnn(C)c3)cn3cncc23)cn1 showed an activity change, negative = inhibition of -6.32% [at 85.7 µM].
With Cc1cc(C)c(CNC(=O)c2cc(-c3cnn(C)c3C)cc3c2OCCN3C)c(=O)[nH]1 the Potency was 39.3 µM (active).
O=C(OCc1ccccc1)N1CCOCC12CCN(Cc1c[nH]c3ccccc13)CC2 showed an activity change, negative = inhibition of 9.15% [at 85.7 µM].
For CCCC1c2cccn2CCN1C(=O)Nc1ccccc1C(F)(F)F (stereo not given), the activity change, negative = inhibition was -8.26%.
Molecule CCN(CC)CCCNC(=O)CCc1nnc2n(CCc3ccccc3)c(=O)c3ccccc3n12 has an activity change, negative = inhibition of -1.16%.
With Cn1cc(-c2cc3c(ccn3Cc3ccncc3)c(N3CCOCC3)n2)cn1 the activity change, negative = inhibition was -2.92% [at 85.7 µM].
With FC(F)(F)c1cccc(-c2nccn3c(C4CN(Cc5ccc6cn[nH]c6c5)C4)ncc23)c1 the activity change, negative = inhibition was 4.1%.
Molecule CC(CNC(=O)CCc1nnc2n(Cc3ccc(F)cc3)c(=O)c3ccccc3n12)c1ccccc1 (stereo not given) has an activity change, negative = inhibition of -2.31%.
For COc1ccc(-c2n[nH]n3c2nc(=O)c2ccc(C(=O)NC(C)c4ccc(F)cc4)cc23)cc1 (stereo not given), the activity change, negative = inhibition was -8.96%.
In the case of Cc1ccc(NC(=O)CSc2nnc3n(CC(C)C)c(=O)c4ccccc4n23)cc1, the “outcome” value is reported as “inactive”.
COc1cccc(CN2CCCC3(CNc4ccccc4[S+](=O)([O-])N3)C2)c1 (stereo not given) showed an activity change, negative = inhibition of -8.51%.
In the case of O=C(c1ccc(C2CCCNC2)cc1)N1CCN(c2ccncc2)CC1 (stereo not given), the activity change, negative = inhibition is reported as 2.03%.
COc1ccc(CCNc2nc3c(-c4cccc(F)c4)nnn3c3ccccc23)cc1OC showed an activity change, negative = inhibition of -8.63%.
COc1ccc(CN2C[C@@H](CO)[C@H](c3ccncc3)C2)c(OC)c1 gave an activity change, negative = inhibition of 7.27%.
In the case of CC(C)CCN1CC2(CCCN(C(=O)c3ccn(C)c(=O)c3)C2)CCC1=O (stereo not given), the activity change, negative = inhibition is reported as 8.37%.
Work on CCN(CC)CCNC(=O)CCCc1nnc2n3nc(-c4ccccc4)nc3c3ccccc3n12 yielded an activity change, negative = inhibition of 0.717%.
O=C(CCc1nnc2n(Cc3ccc(Cl)cc3)c(=O)c3ccccc3n12)NCCN1CCCC1 gave an activity change, negative = inhibition of 1.71%.
Cc1cc2c(cc3n2CC(C)(C(=O)NC2CCCCCCC2)N(Cc2ccco2)C3=O)o1 (stereo not given) showed an activity change, negative = inhibition of 0%.
For O=C(N[C@H](C1CCNCC1)C1CC(O)C1)c1ccc2nccnc2c1 (stereo not given in full), the activity change, negative = inhibition was 1.16%.
Work on Cc1ccc(Cn2c(=O)c3ccccc3n3c(CCC(=O)NCCCN4CCC(C)CC4)nnc23)cc1 yielded an activity change, negative = inhibition of 0%.
With O=C(Cn1ccc2cc(S(=O)(=O)N3CCCCC3)ccc21)NCCCN1CCCCC1 the activity change, negative = inhibition was -0.43%.
CC1CCCCN1CCCNC(=O)c1cc2c(s1)CN(C1CCCC1)C2 (stereo not given) showed an activity change, negative = inhibition of 2.38%.
O=C(Cn1c(=O)oc2cc(S(=O)(=O)N3CCCC3)ccc21)NCCC1=CCCCC1 showed an activity change, negative = inhibition of 0.588%.
COc1cccc([S+](=O)([O-])N2CCC3(C2)N=C(c2cccnc2)C(=O)N3)c1 (stereo not given) gave an activity change, negative = inhibition of -6.21%.
In the case of Nc1nc(NCc2ccc(Cl)cc2Cl)cc(C2CC(O)C2)n1 (stereo not given), the activity change, negative = inhibition is reported as -2.38%.
With CC(=O)Nc1cc(-c2cc(C(=O)NCc3cccnc3)c3c(c2)N(C)CCO3)ccn1 the activity change, negative = inhibition was -8.39% [at 85.7 µM].
O=C(CCc1nnc2n(CCc3ccccc3)c(=O)c3ccccc3n12)N1CCN(C2CCCCC2)CC1 was tested, and the activity change, negative = inhibition was 0%.
With OCC1(Cc2ccccc2)CCCN(Cc2cn[nH]c2-c2ccc(F)cc2)C1 (stereo not given) the activity change, negative = inhibition was 4.38%.
With O=C(Nc1ccc2ncnc(N3CCCCC3)c2c1)c1cc(F)ccc1F the Potency was 21.5 µM (active).
With COc1ccc(-c2nnn3c2nc(N2CCOCC2)c2ccccc23)cc1 the Potency was 19.2 µM (active).
CCOC(=O)CC1(NC(=O)N2CCn3cccc3C2Cc2ccccc2)CCCCC1 (stereo not given) was tested, and the “outcome” value was “inactive”.
Cc1cnc(C2CC2)n1C1CCN(S(=O)(=O)c2ccc3c(c2)OCCO3)CC1 gave an activity change, negative = inhibition of -2.25%.
Molecule CN(C)CC1(O)CCC2(CCN(C(=O)c3cccn3C)CC2)CC1 has an activity change, negative = inhibition of 3.21%.
CC1CCN(CCCNC(=O)CCc2nnc3n(Cc4ccc(F)cc4)c(=O)c4ccccc4n23)CC1 gave an activity change, negative = inhibition of -2.12%.
In the case of Cc1cnc(C2CCC2)n1C1CCN(C(=O)CCC2CCCC2)CC1, the activity change, negative = inhibition is reported as -7.84%.
CC1CCCCN1CCNC(=O)CCc1nnc2n(Cc3ccc(F)cc3)c(=O)c3ccccc3n12 (stereo not given) gave an activity change, negative = inhibition of 0%.
CC(C)c1ccc(NC(=O)Cn2c(=O)oc3cc(S(=O)(=O)NCc4ccccc4)ccc32)cc1 was tested, and the activity change, negative = inhibition was 0%.
In the case of CCCC1c2cccn2CCN1C(=O)Nc1cccc(C(F)(F)F)c1 (stereo not given), the activity change, negative = inhibition is reported as -0.7%.
